The values below come from PubChem BioAssay AID493131 (Broad Institute, 2011).

Structures are written as SMILES. The whole screen tested about 340,000 compounds, of which about 3,300 (0.97%) were called active.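 The calls were made as follows: active = mean activation above about 17%, with every replicate also reaching it (limit read from the data, passing the limit was not always enough); inconclusive = only one of the two conditions met; inactive = the rest.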 Many of the other results were omitted from the sample, so actives are more common in it than they were.

Chain of Protein FosB (Mus musculus) (P13346 whole entry, looked up): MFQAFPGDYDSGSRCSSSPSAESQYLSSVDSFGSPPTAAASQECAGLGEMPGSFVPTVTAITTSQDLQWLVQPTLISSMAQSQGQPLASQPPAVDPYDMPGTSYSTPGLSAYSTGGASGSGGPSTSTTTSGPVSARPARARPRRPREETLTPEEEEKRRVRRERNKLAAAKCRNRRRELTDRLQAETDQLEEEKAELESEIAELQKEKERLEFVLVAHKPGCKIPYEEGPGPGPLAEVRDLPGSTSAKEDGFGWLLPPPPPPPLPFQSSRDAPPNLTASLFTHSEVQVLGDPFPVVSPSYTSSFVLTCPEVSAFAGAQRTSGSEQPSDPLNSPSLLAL

The assay concerns the target Protein FosB (Mus musculus) (UniProt P13346). In words: activators of delta FosB homodimer, primary screen, biochemical, fluorescence polarization, TAMRA-CDK5 oligo, single point (AID 493131). The note with it: purified delta FosB, at 25 µM, active compounds read high. (In general: Fluorescence polarisation rises when a labelled molecule tumbles more slowly, as on binding a larger partner.)
On to `O=c1[nH]c(CN2CC=C(c3ccccc3)CC2)nc2scc(-c3cccs3)c12`, for which the activation is 35.5% (active).
As for `O=C(c1ccccc1)C(O)(CN1CCCCC1)c1ccccc1` (stereo not given), the activation is -1.99% (inactive).
For the compound `CC1([N+](=O)[O-])COP(=O)(Nc2ccc(F)cc2)OC1` (stereo not given), the activation is 2.39% (inactive).
On to `C=CCN1C(=O)C2(C(C(=O)OCC)=C(N)Oc3c2c(=O)oc2ccccc32)c2ccccc21` (stereo not given), for which the activation is -8.76% (inactive).
On to `CCN1CCN(c2nc3c(c(=O)[nH]2)CCC3)CC1`, for which the activation is -2.7% (inactive).
`COC(=O)C1=C(c2cccc(OCc3ccccc3)c2)C[C@@H]2CC[C@H]1N2C(=O)NNCc1ccccc1`: the activation is -6.41% (inactive).
In the case of `Cc1ccc(CN2CCCC(C(=O)c3ccc4c(c3)OCO4)C2)cc1C` (stereo not given), the activation was -3% (inactive).
For the compound `C[C@@]1([C@@H](NP(=O)(c2ccccc2)c2ccccc2)c2ccccc2)C[C@H]1CCO`, the activation was 0.415% (inactive).
With `OC(Cn1c2ccccc2c2ccccc21)C[n+]1ccccc1` (stereo not given), the activation was 20.4% (active).
For the compound `N#Cc1ccc(Cn2cc(C(=O)c3ccco3)c3ccccc32)cc1`, the activation is -7.9% (inactive).
